Laboratory results as given in PubChem BioAssay (NCI).
The panel holds about 79,000 compounds, 15% with a hit somewhere; the sample as a whole holds those more often. A number with no mark means an inactive call. Active and inactive are the calls of the source. Rule as the data show it: active = growth inhibition above about 70%; inactive = the rest.

Experiment: NCI Yeast Anticancer Drug Screen. Data for the sgs1 strain (AID 173);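 also: 0% = growth of vehicle-only control cultures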
Conditions: S. cerevisiae sgs1 mutant, active compounds read high
Protocol: Growth inhibition of yeast strains with defined genetic alterations is measured as a screen for potential anti-cancer activity. Selected strains with alterations in DNA damage repair or cell cycle control were exposed to compounds and growth inhibition was measured relative to vehicle treated controls. The strain used in this assay is sgs1

Row | Compound | growth inhibition (at 1.2 µM) [%] | growth inhibition (at 3.7 µM) [%] | growth inhibition (at 11.0 µM) | growth inhibition (at 33.0 µM) | growth inhibition (at 100.0 µM)
1 | CCCCCCCCCCCCCC[N+](C)(CC(=O)[O-])Cc1ccccc1 (stereo not given) | 2 | 30 | 99% (active) | 99% (active) | 99% (active)
2 | CC(C)C1=CCC2C(=C1)CCC1C(C)(C(=O)O)CCCC21C (stereo not given) (tested in a mixture with another compound) | 18 | 24 | 23% | 43% | 96% (active)
3 | CCCCN(CCCC)CCSc1ccc(Cl)cc1 | -10 | -7 | 10% | 42% | 95% (active)
4 | CN(C)Cc1cc(N=Nc2ccc(Cl)cc2)cc(CN(C)C)c1O | 4 | 8 | 15% | 26% | 95% (active)
5 | N#Cc1ccc(C2NN=CC23C(=O)c2ccccc2OC3c2ccccc2)cc1 (stereo not given) | 0 | -4 | -3% | -3% | -1%
6 | CN(C)C[C@H]1CC[C@@H](CN(C)C)C1=O | 15 | 26 | 30% | 44% | 81% (active)
7 | CCN(CC)C(=S)N/N=C(/C)c1cccc(/C(C)=N\NC(=S)N(CC)CC)n1 | -14 | -3 | 7% | 39% | 88% (active)
8 | O=[N+]([O-])CC(SCc1ccccc1)c1ccc2c(c1)OCO2 (stereo not given) | 30 | 54 | 97% (active) | 100% (active) | 99% (active)
